Compounds without any hit were thinned out: in the full panel of roughly 83,000, 20% have a hit.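 Percent growth is the endpoint: 0 to 100 indicates growth inhibition (40 means 60% inhibition), 0 means no net growth, and negative values indicate cell death.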 A number with no mark means an inactive call. Activity calls are given as the source filed them. How the source made its calls: active means growth percent below 10; inactive means the rest.
How the values were obtained:
Experiment in all cases: NCI-60 one-dose screen, 48 h (100 = growth as untreated, 0 = no growth, -100 = all killed)
Settings in all cases: 10 µM unless noted
NCI-H23 lung = tested on: NCI-H23 lung
NCI-H226 lung = tested on: NCI-H226 lung
NCI-H322M lung = tested on: NCI-H322M lung
HOP-62 NSCLC = tested on: HOP-62 NSCLC
NCI-H460 lung = tested on: NCI-H460 lung
HOP-92 NSCLC = tested on: HOP-92 NSCLC
NCI-H522 lung = tested on: NCI-H522 lung
786-0 renal = tested on: 786-0 renal
COLO 205 colon = tested on: COLO 205 colon
DU-145 prostate = tested on: DU-145 prostate
K-562 leukemia = tested on: K-562 leukemia
MALME-3M melanoma = tested on: MALME-3M melanoma
MDA-MB-231 breast = tested on: MDA-MB-231 breast
RXF 393 renal = tested on: RXF 393 renal
SF-268 CNS = tested on: SF-268 CNS
SF-295 CNS = tested on: SF-295 CNS
SF-539 CNS = tested on: SF-539 CNS
UACC-257 melanoma = tested on: UACC-257 melanoma
M14 melanoma = tested on: M14 melanoma
A549/ATCC NSCLC = tested on: A549/ATCC NSCLC

| SMILES | growth (NCI-H23 lung) | growth (NCI-H226 lung) | growth (NCI-H322M lung) | growth (HOP-62 NSCLC) | growth (NCI-H460 lung) | growth (HOP-92 NSCLC) | growth (NCI-H522 lung) | growth (786-0 renal) | growth (COLO 205 colon) | growth (DU-145 prostate) | growth (K-562 leukemia) | growth (MALME-3M melanoma) | growth (MDA-MB-231 breast) | growth (RXF 393 renal) | growth (SF-268 CNS) | growth (SF-295 CNS) | growth (SF-539 CNS) | growth (UACC-257 melanoma) | growth (M14 melanoma) | growth (A549/ATCC NSCLC) |
| --- | --- | --- | --- | --- | --- | --- | --- | --- | --- | --- | --- | --- | --- | --- | --- | --- | --- | --- | --- | --- |
| COC(=O)Nc1nc2ccc(C(=O)C3CC3)cc2[nH]1 | 33.8% | 149% | 50.9% | 38.1% | 2.65% (active) | 53.5% | -37.6% (active) | 29.2% | -34.1% (active) | 1.8% (active) | -15.1% (active) | 63.2% | 22.8% | 4.26% (active) | 29.7% | -38.5% (active) | -27.5% (active) | 27.5% | 7.18% (active) | – |
| COc1cc(/C=C/C(=O)c2cccc(-n3cc(-c4ccc(Cl)cc4)[nH]c3=O)c2)cc(OC)c1OC | 52.3% | 81.4% | 92% | 86.4% | 54.7% | 51.5% | 16.5% | 82.2% | – | 37.1% | 20.9% | 94.2% | 76.7% | 53.6% | 48.8% | 80.8% | 33.7% | 67.2% | – | – |
| CN(CCC(=O)/C(=C\c1ccccc1)c1ccc(Cl)cc1)Cc1ccccc1 | 29.2% | 65.6% | 71.2% | 47.6% | 42.2% | 82.9% | -45.9% (active) | -64.5% (active) | – | – | 22.7% | 18% | 13% | -29.3% (active) | 5.31% (active) | 25.7% | -8.26% (active) | 53.5% | 37.9% | 85.9% |
| CN(C)c1cnccn1 | 91.9% | 85.4% | 114% | 90.3% | 93.8% | 94.4% | 45.9% | 98.3% | – | – | – | 127% | 72.4% | 94.5% | 91.6% | 122% | 86.5% | 95.3% | 97.5% | 91.3% |
| COc1ccc(Cn2cnc3cc(C(=O)Nc4cccc5ccccc45)ccc32)c(OC)c1 | 32.9% [30 µM] | 14.5% [30 µM] | 45% [30 µM] | 41.6% [30 µM] | 1.11% [30 µM] (active) | 21.1% [30 µM] | 3.89% [30 µM] (active) | 20.3% [30 µM] | -21.6% [30 µM] (active) | -7.09% [30 µM] (active) | 1.36% [30 µM] (active) | 38.2% [30 µM] | 4.77% [30 µM] (active) | – | 13.8% [30 µM] | 7.91% [30 µM] (active) | -36.7% [30 µM] (active) | 69.4% [30 µM] | – | – |
| CCOc1cc(N)ccc1C(=O)NCCCN(CC)CC | 87.9% | 93.6% | 100% | 98.3% | 110% | 90.6% | 98.2% | 100% | – | – | 80.3% | 96.3% | 93.2% | 90.7% | 103% | 103% | 100% | 102% | 96.1% | 104% |
| COc1cc(/C=C/C(=O)c2ccc(Nc3nc(Nc4ccccc4)nc(Nc4ccc(Cl)cc4)n3)cc2)cc(OC)c1OC | 15.5% | 39.2% | 73.3% | 52.7% | 50.5% | 1.92% (active) | 77.3% | -25.4% (active) | 94.8% | 77% | 28.9% | 44.3% | 58.1% | 58.5% | 73.2% | 64.3% | 72.8% | 87.1% | – | – |
| CCOC(=O)c1ccc(-c2ccc3cc(OC)ccc3c2)nc1C | 93% | 116% | 90.3% | 107% | 103% | 104% | 72.7% | 85.7% | 105% | 103% | – | 92.8% | 104% | 116% | 96.4% | 100% | 98.9% | 107% | – | – |
| CCN(CC)CCCNC(=O)c1ccc(N)cc1O | 95.5% | 87.9% | 90.4% | 95.6% | 108% | 89.6% | 96.6% | 105% | – | – | 12.3% | 91.2% | 94.6% | 91.3% | 93.8% | 99.7% | 98.4% | 99.3% | 94.5% | 103% |
| Fc1ccc(Nc2nc(Nc3ccc(-c4nc5ccccc5[nH]4)cc3)c3cn[nH]c3n2)cc1 | 71% | 86.9% | 84.8% | 85.6% | 47.5% | 79% | 65.9% | – | 27.8% | 54.3% | -28.7% (active) | 107% | 22.2% | 76.2% | 75.1% | 92.6% | 85.5% | 101% | – | 73.1% |
| Clc1ccc(-c2nc(NCCc3ccccc3)nc3c(NCCc4ccccc4)cnn23)cc1 | 50.8% | 99.7% | 73.7% | 85.3% | 16.3% | 97.7% | 63% | 80% | – | 84.5% | – | 96.8% | 92.1% | 94.7% | 35.1% | 56.4% | 30.9% | 71.5% | 70% | 9.98% (active) |
| C[C@@H]1C(=O)N(C[C@H](Cc2ccccc2)NC(=O)OCc2ccccc2)[C@]1(Cc1ccccc1)C(=O)OC(C)(C)C | 71.8% | 62.2% | 86.7% | 80.2% | 66.6% | 54.5% | 45% | – | 62% | 87.1% | 40.5% | 79.5% | 66.4% | 71.2% | 65.7% | 69.6% | 87.1% | 66.1% | – | 47.2% |
| CC1=NN(c2cccc(Cl)c2)C(=O)/C1=C\c1cn(CC(O)CN2CCCCC2)c2ccccc12 (stereo not drawn) | 97.8% | 96.8% | 103% | 73.6% | 44.8% | 56.3% | 71.9% | – | -58% (active) | 96.7% | 28.9% | 32.9% | 41.4% | 67.1% | 72.6% | 62.4% | 96.1% | -82.1% (active) | – | 95.2% |
| CCOC(=O)C1C(=O)C=C(c2cnccn2)CC1c1ccc(OC)c(OC)c1 (stereo not drawn) | 95.6% | 96.1% | 103% | 88.3% | 114% | 58.2% | 73.3% | 83.7% | – | 105% | 81.3% | 100% | 110% | 114% | 102% | 95.1% | 95.7% | 81.8% | 85.5% | – |
| O=C(NCOC(O)C(Cl)(Cl)Cl)NCOC(O)C(Cl)(Cl)Cl (stereo not drawn) | 102% | 95.7% | 91.7% | 91.6% | 112% | 119% | 82.8% | 99.2% | – | – | 22.2% | 99.5% | 106% | 125% | 105% | 93.8% | 90.4% | 94.9% | 100% | 97.5% |
| CC(=O)Nc1ccc2c(c1)Cc1c(F)cccc1-2 | 94.9% | 89.4% | 112% | 116% | 92.2% | 89% | – | 115% | – | 102% | 120% | 130% | 101% | 99% | 83.7% | 109% | 99.4% | 110% | 119% | 92% |
| CNC(=O)c1cc(Oc2ccc3nc(Nc4cc(Cl)cc(Cl)c4)ccc3c2)ccn1 | 70.6% | 81.9% | 82.9% | 72.1% | 66.9% | 67.6% | 29.6% | 82.6% | – | 78% | 19.1% | 64.7% | 34.6% | 92.4% | 59.8% | 47.1% | 75.3% | 53.2% | 38.5% | – |

— PubChem BioAssay (NCI)
